From PubChem BioAssay AID588405 (Sanford-Burnham Center for Chemical Genomics, 2011) come the findings set out here.

Molecules are shown by their SMILES. Among all 360,000 compounds or so, about 6,200 (1.7%) were called active. This excerpt belongs to a sample that is enriched for actives. Unmarked numbers belong to inactive results.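 Rule for the calls: active = inhibition of at least 50% at 20 µM; inactive = the rest.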

This experiment is described as follows: Peg3 promoter-driven luciferase inhibitors, primary screen, cell-based, HeLa, luciferase luminescence (AID 588405). The following applies: HeLa PEG-Prom luciferase reporter, overnight, at 20 µM, hits give high values.
Consider `N#CC1=C(N)Oc2c(c(=O)oc3ccccc23)C1c1ccccc1OC(=O)c1cccs1` (stereo unspecified), for which the inhibition is 19.6%. The result for `c1cc2c(cc1C1OCC3C(c4ccc5c(c4)OCO5)OCC13)OCO2` (stereo unspecified) reads -66.8%; that for `O=c1[nH]c2ccccc2n1C1CCN(C(c2ccnc3ccccc23)c2nnnn2Cc2ccccc2)CC1` (stereo unspecified), 60.1% (active). For the compound `Cc1cc2ccccn2c1C(C[N+](=O)[O-])c1c(F)cccc1Cl` (stereo unspecified), the inhibition is 38.7%. For `CSCCC(c1nnnn1C(C)(C)C)N1CCC(n2c(=O)[nH]c3ccccc32)CC1` (stereo unspecified) the value was 17.6%. For `CCC(C)(O)C(=O)OC1C(=O)OC2CC3C(C)=CC(=O)C(O)C3(C)C3C4(O)OCC23C1C(C)C4O` (stereo unspecified) the value was 100% (active). As to `CC(CC(C#N)(c1ccccc1)c1ccccc1)N1CCCCC1` (stereo unspecified), the inhibition was -0.65%. For `Cc1ccc(Cn2nnnc2CN2CCC(n3nnc4ccccc43)CC2)cc1` the value was 16.7%; for `O=c1[nH]c2ccccc2n1C1CCN(C(c2ccccc2)c2nnnn2Cc2ccccc2)CC1` (stereo unspecified), 71% (active). `C[C@H]1CN([C@@H](C)CO)C(=O)CCCn2nncc2CO[C@H]1CN(C)C(=O)Oc1cccc2ccccc12`: the inhibition was 9.28%. The result for `c1ccc(N2Cc3ccccc3-n3nncc3C2)nc1` reads -7.56%. With `CC1=C2C(=O)C3C(CC=C4CC(OC5OC(O)C(O)C(O)C5CO)CCC43C)C2CCC12OC1CC(C)CNC1C2C` (stereo unspecified), the inhibition was -7.24%. For `COc1ccc(NC(=O)N2Cc3ccccc3-n3nncc3C2)cc1`, the inhibition is 7.2%. For `O=C(C1CC(=O)N(C2CCCC2)C1)N1CCC2(CC1)OCCO2` (stereo unspecified) the value was -6.37%; for `CC1C2Cn3c(nc4ccccc43)C1N(C)O2` (stereo unspecified), -2.57%; for `O=C1NC(=O)N(CCc2ccc(F)cc2)C(=O)/C1=C/C=C/c1ccccc1`, 90.6% (active). The result for `OC1/C(=C/c2ccc(C(F)(F)F)cc2)N2CCC1CC2` (stereo unspecified) reads -51.4%; that for `COC(=O)C1=C(c2ccc(F)cc2OCc2ccccc2)C[C@@H]2CC[C@H]1N2C(=O)NCc1ccc(C(C)(C)C)cc1`, 14.9%. On to `Fc1ccc(C2N3CCCN23)cc1` (stereo unspecified), for which the inhibition is 2.08%. Regarding `CCc1cccc2c(C#N)cn(CC(=O)N3CCOCC3)c12`, the inhibition is 16.4%. The result for `COC(=O)C1=C(c2ccc3ccccc3c2)C[C@@H]2CC[C@H]1N2C(=O)NCCO` reads -5.4%.
